Compounds without any hit were thinned out: in the full panel of roughly 83,000, 20% have a hit.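 For each line, cells grew in 96-well plates with the test compound present at a single concentration for 48 hours.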 Calls of active or inactive are those of the source. How the source made its calls: active means growth percent below 10; inactive means the rest.
system: SK-MEL-5 melanoma; experiment: NCI-60 one-dose screen, 48 h (100 = growth as untreated, 0 = no growth, -100 = all killed); conditions: 10 µM unless noted

Structure (SMILES)	growth
NC1=NC(=O)NC1(c1ccccc1)c1ccccc1	95.9% (inactive)
N#C/C(C(=O)c1ccccc1)=C1/C(=O)Nc2ccccc21	95.6% (inactive)
CN(Cc1cccc(C(F)(F)F)c1)C(=O)[C@@H](CC(=O)N1CCC(N2CCCCC2)CC1)N1C(=O)[C@@H](N2C(=O)OC[C@@H]2c2ccccc2)[C@H]1/C=C/c1ccccc1	34.5% (inactive)
CCOc1ccc(S(=O)(=O)Nc2ccc3c(c2)N(S(=O)(=O)CC)CCC3)cc1	74.9% (inactive)
CCOC(=O)C(=Cc1ccccc1[N+](=O)[O-])C(=O)OCC	20.4% (inactive)
COc1cc(/C=C/C(=O)/C=C/c2ccc(-n3ccnc3C)cc2)ccc1O	85.2% (inactive)
CCOC(=O)CC(c1ccccc1)C(C#N)c1ccccc1 (configuration not stated)	98.7% (inactive)
Cc1ccc(C2=C/C(=C/c3ccc(Br)cc3)C(=O)N2CCc2ccc(S(N)(=O)=O)cc2)cc1	94.7% (inactive)
Cc1ccc(NC(=O)N[C@@H](Cc2cc(F)cc(F)c2)C(=O)N[C@@H]2C(=O)N3CCC[C@H]3C(=O)N3CCCC[C@H]3C(=O)N[C@@H](C)C(=O)N3C[C@H](C)C[C@H]3C(=O)O[C@H]2C)cc1	10.8% (inactive)
C=C(C)[C@@H]1CC[C@]2(C)[C@H](CC[C@@H]3[C@@H]([C@@](C)(O)CCC=C(C)C)CC[C@]32C)[C@@]1(C)CCC(=O)O	-88.2% [100 µM] (active)
C=CCCCCCCCCC(=O)OC(C)C	95.9% (inactive)
O=C1Nc2ccccc2/C1=C/C(=O)c1ccc(N2CCCCC2)cc1	93.2% (inactive)

— PubChem BioAssay (NCI)
